About 4,300 (3.1%) of roughly 140,000 compounds were called active. Not shown: some 21% with an inconclusive outcome. The list comes from a sample in which actives are over-represented; it also holds similar structures and randomly drawn compounds. A number with no mark means an inactive call.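 Rule for the calls: active = readout at or below -70, meaning at least 70% loss of cells showing the perinucleolar compartment, a nuclear body marking cancer cells; inconclusive = readout between -30 and a set limit; inactive = the rest.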
Assay: High Content Assay for Compounds that inhibit the Assembly of the Perinucleolar Compartment;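 note: plate controls were DMSO wells for no effect and camptothecin positive control wells for full effect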
Settings: PC3M PTB-GFP, PNC prevalence imaging, 16 h; at 10 µM; active compounds read low
Outline: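 Compounds are pinned in duplicate onto adhered PC3M cells stably expressing GFP-tagged PTB and incubated 16 h at 37 C. Cells are then fixed, nuclei stained with Hoechst, and PNC-positive cells counted.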
In the case of CCOc1cccc(NC(=O)CC#N)c1, the activity change (PNC), negative = inhibition is reported as -1.74%. In the case of O=C(CSc1nnc(Nc2ccccc2)s1)Nc1cccnc1Cl, the activity change (PNC), negative = inhibition is reported as -10.3%. N=c1c2c(-c3ccccc3)c(-c3ccccc3)oc2ncn1Cc1ccco1 gave an activity change (PNC), negative = inhibition of 34.2%. COc1cccc(NC(=O)CN(C)S(=O)(=O)c2ccc(C)cc2)c1 showed an activity change (PNC), negative = inhibition of -3.49%. For Cc1cc(C)nc(N(C#N)CC(=O)Nc2ccccc2)n1, the activity change (PNC), negative = inhibition was -18.1%. For Cc1cc(N2CCOCC2)nc(-c2ccc(Br)cc2)n1, the activity change (PNC), negative = inhibition was -19.2%. Molecule O=C(c1cccnc1NCc1ccccc1)N1CCOCC1 has an activity change (PNC), negative = inhibition of 40.9%. In the case of C/C(CC(=O)Nc1ccc(Cl)cc1)=N\NC(=O)C(=O)NCCO, the activity change (PNC), negative = inhibition is reported as -81.9% (active). In the case of CCOC(=O)CNC(=O)/C=C/c1c(Cl)cccc1Cl, the activity change (PNC), negative = inhibition is reported as -123% (active). Cc1ccc(/C(N)=N/OC(=O)COc2ccc(Cl)c(C)c2)cc1 showed an activity change (PNC), negative = inhibition of 48.8%. Cn1cc([N+](=O)[O-])c(C(=O)Nc2cnn(Cc3ccc(F)cc3)c2)n1 showed an activity change (PNC), negative = inhibition of -17%. In the case of COc1ccc(/C=C/C(=O)NC(=S)NN2CCCCC2c2cccnc2)cc1 (stereo not given), the activity change (PNC), negative = inhibition is reported as -29.3%. For COc1ccc(-c2cc(C(F)(F)F)n3nc(C(=O)N4CCOCC4)c(Cl)c3n2)cc1, the activity change (PNC), negative = inhibition was -106% (active). Molecule COc1cc(C2C(N3C(=O)c4ccccc4C3=O)C(=O)N2c2ccc(C)c(C)c2)cc(OC)c1OC (stereo not given) has an activity change (PNC), negative = inhibition of 31.7%. O=S(=O)(NCCSc1ccccn1)c1ccc(Cl)cc1 showed an activity change (PNC), negative = inhibition of 47.1%. CC(=O)Nc1ccc(/C(C)=N/NC(=O)CN(c2ccccc2Br)S(C)(=O)=O)cc1 gave an activity change (PNC), negative = inhibition of -2.45%. Work on CC(C)(C)NC(=O)c1cccc(NC(=O)Cc2ccc(Br)cc2)c1 yielded an activity change (PNC), negative = inhibition of -14.3%. In the case of C=C(C)CNC(=S)/N=c1\scc(C)n1CC, the activity change (PNC), negative = inhibition is reported as -100% (active). COc1cc(NC(=O)c2ccccc2NS(=O)(=O)c2ccc(Cl)s2)cc(OC)c1 gave an activity change (PNC), negative = inhibition of -4.27%. With CC(C)C[C@H](NC(=O)Nc1cccc(C(F)(F)F)c1)C(=O)O the activity change (PNC), negative = inhibition was -100% (active). Molecule Cc1cccc(N=C2NN=C(c3c[nH]c4ccccc34)CS2)c1 has an activity change (PNC), negative = inhibition of 57.4%. Molecule COc1cccc(CNCCc2c[nH]c3ccccc23)c1OCc1ccccc1F has an activity change (PNC), negative = inhibition of 9.41%. Molecule CCOC(=O)c1cc2n(c1N)-c1ccccc1C2=O has an activity change (PNC), negative = inhibition of 32%. CCOc1cc(/C=N/NC(=O)OC)ccc1OCCSc1ccc(Cl)cc1 gave an activity change (PNC), negative = inhibition of 45.6%. Work on Cc1cc(NC(=O)COC(=O)COc2ccc(Cl)cc2C)c([N+](=O)[O-])cc1C yielded an activity change (PNC), negative = inhibition of -20.6%. With Cn1nnnc1SCC(=O)Nc1ccccc1C(=O)NC1CC1 the activity change (PNC), negative = inhibition was -17.1%. CCCc1[nH]nc2c1C(C1CC=CCC1)C(C#N)=C(N)O2 (stereo not given) showed an activity change (PNC), negative = inhibition of 26.7%. With O=C(Nc1ccccc1)N1CCN(Cc2ccccc2)CC1 the activity change (PNC), negative = inhibition was 47.3%. With O=C(Nn1c(-c2ccccc2)nc2ccccc2c1=O)c1ccc([N+](=O)[O-])cc1 the activity change (PNC), negative = inhibition was 38.7%. Molecule COc1cc(NC(=S)NNC(=O)CC(C)C)c(OC)cc1Cl has an activity change (PNC), negative = inhibition of 20.5%. For Cc1c(C(=O)N2CCOCC2)[nH]c2ccc(OCc3ccccc3)cc12, the activity change (PNC), negative = inhibition was -12.2%. In the case of O=C(Oc1ccccc1C(=S)N1CCCCC1)c1cc([N+](=O)[O-])cc([N+](=O)[O-])c1, the activity change (PNC), negative = inhibition is reported as -100% (active). COc1ccc(C(=O)Nc2ccc3c(c2)OCO3)cc1OC showed an activity change (PNC), negative = inhibition of 5.14%. COc1ccc(-c2noc(-c3cccc(OC)c3OC)n2)cc1OC gave an activity change (PNC), negative = inhibition of 7.54%. Molecule CC(C)Nc1nc(N(c2ccccc2)c2ccccc2)nc(-n2ccnc2)n1 has an activity change (PNC), negative = inhibition of -4.69%. CC(C)(C)c1cc(C(=O)NCc2cccnc2)ccn1 gave an activity change (PNC), negative = inhibition of 47.5%. CCOc1cccc(-c2nnc3sc(COc4ccc(OC)cc4)nn23)c1 gave an activity change (PNC), negative = inhibition of -29.7%. For CNC(=S)N/N=C/c1ccc(OCc2ccccc2)c(Br)c1, the activity change (PNC), negative = inhibition was 23.4%. Cc1cccc2cc(C#N)c(N3CCCC3)nc12 showed an activity change (PNC), negative = inhibition of -8.64%. For c1ccc2cc3c(NCCN4CCOCC4)ccnc3cc2c1, the activity change (PNC), negative = inhibition was -103% (active). For CSc1ccccc1NC(=O)c1cc(C2CC2)on1, the activity change (PNC), negative = inhibition was -108% (active). In the case of COc1ccc(S(=O)(=O)Nc2ccc(S(=O)(=O)N3CCCCC3)cc2)cc1OC, the activity change (PNC), negative = inhibition is reported as -88.7% (active). NS(=O)(=O)c1ccc(CCNC(=S)Nc2ccc(S(N)(=O)=O)cc2)cc1 showed an activity change (PNC), negative = inhibition of 74.6%. CC(C)(C)NC(=O)Cn1nnc(-c2ccccc2Cl)n1 showed an activity change (PNC), negative = inhibition of 25.1%. COc1cccc(-n2c(SCC(=O)c3c[nH]c4ccccc34)nc3ccccc3c2=O)c1 showed an activity change (PNC), negative = inhibition of -15.1%. With N#Cc1cccc(NC(=O)COC(=O)c2ccccc2C(=O)c2ccc(Cl)c([N+](=O)[O-])c2)c1 the activity change (PNC), negative = inhibition was -102% (active). With COCC(C)n1c(SCc2ccc(C(=O)OC)o2)nc2ccccc2c1=O (stereo not given) the activity change (PNC), negative = inhibition was 1.64%. CCn1c(/C=N/NC(=O)c2ccc(OC)cc2)nc2ccccc21 showed an activity change (PNC), negative = inhibition of 27.2%. With C=CCn1c(SCc2c(C(=O)OC)sc(N)c2C(=O)OC)nnc1-c1ccc(Cl)cc1 the activity change (PNC), negative = inhibition was 7.94%. Molecule NS(=O)(=O)c1ccc(NS(=O)(=O)/C=C/c2ccccc2)cc1 has an activity change (PNC), negative = inhibition of -5.65%. Molecule Cc1cc(C(=O)Nc2c(C)nn(Cc3ccccc3)c2C)on1 has an activity change (PNC), negative = inhibition of 36%. Work on O=C1C2C3C=CC(C4CC34)C2C(=O)N1c1nccs1 (stereo not given) yielded an activity change (PNC), negative = inhibition of 23.7%. Cc1ccc2c(c1)C(c1ccccc1)N(C(=O)c1ccc(S(=O)(=O)N3CCOCC3)cc1)CC(=O)N2 (stereo not given) gave an activity change (PNC), negative = inhibition of 7.14%. With CC(C)CC(CO)N1CCN(C(=O)c2ccc(Cl)cc2Cl)CCC1=O (stereo not given) the activity change (PNC), negative = inhibition was -91.5% (active). With CC(=O)c1c(Nc2ccccc2)sc(C(=O)c2ccccc2)c1C the activity change (PNC), negative = inhibition was 73.7%. With CCCCCNC(=O)c1cccnc1SCC(=O)Nc1ccccc1OC the activity change (PNC), negative = inhibition was -119% (active). Work on COc1ccccc1Nc1ncnc2c1oc1ccccc12 yielded an activity change (PNC), negative = inhibition of 52.9%. In the case of Cc1ccccc1Nc1nc(N)nc(CSc2ccccc2)n1, the activity change (PNC), negative = inhibition is reported as -3.06%. O=C(Nc1cccc(F)c1)c1ccc(S(=O)(=O)N2CCCC2)cc1 gave an activity change (PNC), negative = inhibition of 8.69%. Work on CCOc1ccc2nc(C(=O)N3CCCC(C)C3)sc2c1 (stereo not given) yielded an activity change (PNC), negative = inhibition of 6.06%. CCC1C=C(c2ccccc2)C=CN=C1N(CC)CC (stereo not given) gave an activity change (PNC), negative = inhibition of -9.28%. O=C(CC(=O)N/N=C\c1cccc(Cl)c1Cl)NCc1ccccc1 showed an activity change (PNC), negative = inhibition of 44.3%. With O=C(/C=C/c1ccc([N+](=O)[O-])cc1)NCCSCc1ccco1 the activity change (PNC), negative = inhibition was 85.9%. c1ccc2cc(OCCN3CCCC3)ccc2c1 showed an activity change (PNC), negative = inhibition of -15.5%. For Cc1cc(C)nc(N2CCN(c3ncnc4c3oc3ccccc34)CC2)n1, the activity change (PNC), negative = inhibition was -114% (active). O=C(COc1ccc(Cl)cc1)NCCSc1ccccc1 showed an activity change (PNC), negative = inhibition of 8.59%. In the case of CC1CCN(C(=O)c2ccc(S(=O)(=O)Cc3cc(F)ccc3F)c([N+](=O)[O-])c2)CC1, the activity change (PNC), negative = inhibition is reported as 25.9%. With Cc1cc(C)cc(NC(=S)NCc2ccc(F)cc2)c1 the activity change (PNC), negative = inhibition was 35.9%. With COc1ccccc1Nc1ncc(C(C)=O)c(C)n1 the activity change (PNC), negative = inhibition was 9.62%. Work on Cc1ccc(Oc2cc(NC(=O)CCCn3nc(C)c([N+](=O)[O-])c3C)cc([N+](=O)[O-])c2)cc1 yielded an activity change (PNC), negative = inhibition of 5%. Work on COc1ccc(OCCNS(=O)(=O)Cc2ccccc2)cc1 yielded an activity change (PNC), negative = inhibition of 21.5%. Molecule COC(=O)Cc1ccc(N(Cc2ccccc2F)S(=O)(=O)c2ccc(Br)cc2)cc1 has an activity change (PNC), negative = inhibition of -15.9%. In the case of Cc1cc(OCCN2CCCC2)cc(C(C)C)c1, the activity change (PNC), negative = inhibition is reported as 0%. In the case of O=C(N/N=C/c1cc([N+](=O)[O-])ccc1O)/C(=C\c1cccs1)NC(=O)c1ccccc1, the activity change (PNC), negative = inhibition is reported as 25.3%. With O=C(Nc1ccc2c(c1)OCCO2)c1ccncc1 the activity change (PNC), negative = inhibition was -27.2%. For COc1ccc(/C=C(\C#N)C(=O)NCCCn2ccnc2)cc1, the activity change (PNC), negative = inhibition was 60.5%. Molecule CCCCOc1ccc(C(=O)NN2CCN(C)CC2)cc1 has an activity change (PNC), negative = inhibition of 15.4%. With COc1ccc2c(-c3ccccc3)cc(SCC(=O)N(C)C3CCS(=O)(=O)C3)nc2c1 (stereo not given) the activity change (PNC), negative = inhibition was 46.3%. Molecule COc1ccc(NC(=O)CN(Cc2ccccc2)S(C)(=O)=O)cc1OC has an activity change (PNC), negative = inhibition of -0.222%. In the case of O=C(NCCCn1ccnc1)Nc1ccc(Cl)cc1Cl, the activity change (PNC), negative = inhibition is reported as -114% (active). CCN(CC(=O)NCCc1ccccc1)S(=O)(=O)c1ccc(C)cc1 gave an activity change (PNC), negative = inhibition of -0.956%. In the case of Cc1ccc(C)c(NC(=O)CSc2nc3c(oc4ccccc43)c(=O)n2-c2ccccc2)c1, the activity change (PNC), negative = inhibition is reported as -5.79%. With Cc1cc(C)c(C2C3=C(Nc4c2c(C)nn4-c2ccccn2)c2ccccc2C3=O)c(C)c1 (stereo not given) the activity change (PNC), negative = inhibition was -28.9%. In the case of COC(=O)c1ccc(CSc2ccc3nnc(-c4ccccc4)n3n2)o1, the activity change (PNC), negative = inhibition is reported as -97.8% (active). For N#C/C(=C\c1ccccc1C(F)(F)F)C(=O)Nc1ccccc1F, the activity change (PNC), negative = inhibition was -16.5%. Molecule COCCNC(=O)COc1ccc(C)c(C)c1 has an activity change (PNC), negative = inhibition of -16.6%. In the case of O=C(CCN1C(=O)C2C3C=CC(C3)C2C1=O)Nc1ccccc1F (stereo not given), the activity change (PNC), negative = inhibition is reported as 25%. In the case of Cc1ccc(NC(=O)CC2C(=O)N(Cc3ccccc3)C(=S)N2NC(=O)c2cccc(F)c2)c(C)c1 (stereo not given), the activity change (PNC), negative = inhibition is reported as -107% (active). In the case of Cc1ccc(C)c(S(=O)(=O)N2CC(=O)Nc3ccccc32)c1, the activity change (PNC), negative = inhibition is reported as -86.7% (active). In the case of COc1ccc(C(=O)Nc2nc(-c3ccc(OC)cc3)c(-c3ccc([N+](=O)[O-])cc3)s2)cc1, the activity change (PNC), negative = inhibition is reported as -23.3%. Work on CCc1ccc(C2C(C#N)=C(N)N(N(C)C)C3=C2C(=O)CCC3)s1 (stereo not given) yielded an activity change (PNC), negative = inhibition of 36.4%. With COC(=O)c1ccc(CSc2ccccc2C)o1 the activity change (PNC), negative = inhibition was -112% (active). For CC(NC(=O)c1cc(-c2ccccc2)on1)c1ccccc1 (stereo not given), the activity change (PNC), negative = inhibition was -97.3% (active). In the case of COc1ccc(NC(=O)c2ccccc2[N+](=O)[O-])cc1OC, the activity change (PNC), negative = inhibition is reported as 40.9%. With CC(Sc1nnc2c(n1)C1CCC2(C)C1(C)C)C(=O)Nc1ccccc1 (stereo not given) the activity change (PNC), negative = inhibition was 11.5%.

Source: PubChem BioAssay AID2417 (National Center for Advancing Translational Sciences (NCATS), 2010)
